The results in this text go back to ChEMBL document CHEMBL3988442, “University of Dundee, Small-Polar-MMV Screening Library” (2021).

Hit rate of the full screen: of about 69,000 compounds, about 30 (0.04%) showed an effect of 50% or more. What follows is part of a selection rich in strong results, with near analogues and random picks from the rest.

The experiment deals with T1, Histidine--tRNA ligase (Trypanosoma cruzi (strain CL Brener)) (UniProt Q4DA54).
T1 sequence (whole entry): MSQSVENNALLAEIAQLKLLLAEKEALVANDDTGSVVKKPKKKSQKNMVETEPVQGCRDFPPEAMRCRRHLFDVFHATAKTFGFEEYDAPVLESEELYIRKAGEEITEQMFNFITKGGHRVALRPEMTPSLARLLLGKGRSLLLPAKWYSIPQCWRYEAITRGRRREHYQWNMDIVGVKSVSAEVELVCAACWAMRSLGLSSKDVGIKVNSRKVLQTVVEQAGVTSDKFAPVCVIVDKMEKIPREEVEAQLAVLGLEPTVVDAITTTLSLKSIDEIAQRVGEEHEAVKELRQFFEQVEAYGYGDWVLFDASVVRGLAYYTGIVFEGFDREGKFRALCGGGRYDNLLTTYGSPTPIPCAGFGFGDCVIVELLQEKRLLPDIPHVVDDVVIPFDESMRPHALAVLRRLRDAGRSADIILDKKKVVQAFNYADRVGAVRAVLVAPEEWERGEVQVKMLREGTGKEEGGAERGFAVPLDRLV
In words: Trypanosoma cruzi histidyl tRNA synthetase (Tc-HisRS). In kind it is functional. Also on record: scale not given: direction of the effect not stated beside the values. The conditions noted are these: 30 µM.
For the molecule `CS(=O)(=O)N1CCN(c2ccc3ccc(C(=O)NC4CC4)cn23)CC1`, the Percent Effect came to 52.4%. As to `Cc1cc(=O)n(C)cc1NC(=O)Cc1cccc(F)c1`, the Percent Effect is 14.2%. Take `CC(C)NC(=O)[C@H]1C[C@@H]2[C@@H](C1)OCCN2Cc1cccs1`: the Percent Effect was 3.48%.

Consider `CO[C@H]1C[C@@H]2CN(C(=O)c3ccc(C)s3)C[C@@H]2C1`, for which the Percent Effect worked out at 8.05%. In the case of `Cc1nc(CNC2CCCN(c3cccnn3)C2)no1` (stereo not drawn) it was 6.55%; in that of `COCCNC(=O)c1ccc2ccc(N(C)CC3CC3)n2c1`, 26.4%; in that of `O=C1N(CC2CC2)CCC12CCN(c1ncccn1)CC2`, 4.51%.

Consider `O=C(c1ccc(F)cc1)N1C[C@@H]2COC[C@]2(COc2cccnc2)C1`, for which the Percent Effect came out at 8.47%. Regarding `O=C1[C@H]2CN(c3cnccn3)C[C@H]2CN1CC1CC1`, the Percent Effect was determined as 7.22%.

For the molecule `Cc1noc([C@@H]2C[C@H]3OCC[C@H]3N(Cc3cc(C)c(C)o3)C2)n1`, the Percent Effect turned out to be 8.87%. In the case of `CC(C)NC(=O)[C@H]1C[C@@H]2CN(C(=O)NCc3ccccc3)C[C@H]1O2` it was 9.09%.

On to `COc1cccc(-c2ncc(CN3CC[C@H]4CC[C@@H](C3)N4)s2)c1`, for which the Percent Effect was found to be 7.88%. As to `CCN1C(=O)COC[C@@H]1[C@H](O)c1ccc(NC(=O)COC)cc1`, the Percent Effect was -5.47%. The value for `CN(C)C(=O)[C@H]1C[C@@H]2CN(S(=O)(=O)c3ccccc3)C[C@H]1O2` was 5.91%; that for `COC[C@H]1CNC(=O)[C@@H]2CCN(Cc3cccc(C)n3)CC[C@H]12` was 3.92%; that for `COc1ccc(CNC(=O)Nc2ccc(CN3CCOC3=O)cc2)cc1` was 2.12%. The value for `Cc1ccccc1C(=O)N1CC[C@@H]2CN(c3ncccn3)CCO[C@@H]2C1` was 0.98%; that for `CC(C)(C)c1nc(CNC2CCCN(c3cccnn3)C2)no1` (stereo not drawn) was 0.595%; that for `COC(=O)c1ccc(CNC(=O)Nc2ccc(=O)n(C)c2)cc1` was 7.79%. As to `CNc1nc2c(s1)C(c1cccc(Cl)c1Cl)CC(=O)N2` (stereo not drawn), the Percent Effect stood at 34.8%. In the case of `Cn1ccnc1CN1C[C@H]2CN(S(=O)(=O)c3ccccc3)CCN2C1=O` it was -1.49%. In the case of `O=C1[C@H]2CC[C@H](CN(Cc3nnc(C4CC4)o3)C2)N1Cc1cscn1`, the Percent Effect was 8%. As to `CCOc1cccc(C2CC(=O)NCc3nc(N4CCCC4)sc32)c1` (stereo not drawn), the Percent Effect came to 9.84%. The value for `O=C1CC(c2ccccc2C(F)(F)F)c2sc(N3CCOCC3)nc2N1` (stereo not drawn) was 33.5%; that for `Cc1cnc(N2C[C@@H]3[C@@H](C2)OCC(=O)N3C)nc1` was 7.36%; that for `COc1cccn(CC(=O)N2CCC3(CCNCC3)C2)c1=O` was 10.9%. The value for `Cn1cc(N2C(=O)CC[C@@H]3[C@H]2CCN3C(=O)c2cscn2)cn1` was 8.16%; that for `COCCN1C[C@H]2CC[C@@H]1CN(C(=O)CCc1c(C)nn(C)c1C)C2` was 13.1%. The value for `Cc1ccc(CN2C[C@@H]3COC[C@]3(COc3ccc(C#N)cn3)C2)o1` was 4.39%.

For the molecule `COc1ccc(OC)c(C2CCN(CC(C)(C)N3CCOCC3)C2)c1` (stereo not drawn), the Percent Effect is 8.29%. For the molecule `COCCN(C)C(=O)Cn1cccc(OC)c1=O`, the Percent Effect stood at 3.31%. Regarding `Cc1nnc(NC(=O)NCc2ccoc2)s1`, the Percent Effect was 7.43%.

Regarding `Cn1cc(C(=O)N[C@H]2CN(S(C)(=O)=O)[C@@H]3CCCO[C@H]23)cn1`, the Percent Effect was determined as 4.9%.

Take `Cc1cccc(CN2CC[C@@H]3[C@@H](CO[C@H]3CNc3ncccn3)C2)n1`: the Percent Effect came out at 10.5%. With `CNc1nc2c(s1)C(c1c(F)cccc1Cl)CC(=O)N2` (stereo not drawn), the Percent Effect stood at 52.2%. The value for `COc1ccc(CN2C[C@H]3CC[C@](O)(c4ccc(C)cn4)[C@H]3C2)c(F)c1` was -0.54%. For the molecule `O=C(Cn1c(=O)nc2n1C(=O)N(c1ccccc1)C2)NC1CCCCC1`, the Percent Effect turned out to be 6.06%. Turning to `COc1cccn(CC(=O)N2CCCC3(CCCCC3)C2)c1=O`, the Percent Effect was found to be 76.2%. The value for `Nc1nc2c(s1)C(c1c(F)cccc1Cl)CC(=O)N2` (stereo not drawn) was -3.73%; that for `CN(CC1CC1)c1ccc2ccc(C(=O)NCCc3ccccc3)cn12` was 51.4%; that for `O=C(Nc1cccnc1)[C@H]1CO[C@H]2CCN(c3ncc(F)cn3)C[C@H]2C1` was 8.11%.

Turning to `Cc1ccc(C(=O)N2C[C@H]3CCC[C@@]3(COCC3CCOCC3)C2)o1`, the Percent Effect came out at 14.3%. In the case of `C1CC(CN2C[C@@H]3C[C@@H](c4nnc(C5CC5)o4)O[C@@H]3C2)C1` it was 0%; in that of `CC1CCN(c2ccc(C(=O)N3CCCC3c3ccc[nH]3)cn2)CC1` (stereo not drawn), 66.8%; in that of `CCOC(=O)[C@]12CCCN(Cc3ccco3)C[C@H]1CN(S(C)(=O)=O)C2`, 1.68%. The value for `O=C(OCc1ccccc1)N1CC[C@H]2CC(CO)O[C@@H]2C1` (stereo partly drawn) was -3.09%; that for `COc1ccc(C(C)C)cc1C1CC(=O)NCc2nc(N(C)C)sc21` (stereo not drawn) was 7.85%; that for `O=C(O)c1cncc(Cc2ccccc2F)c1` was -0.376%. In the case of `CCn1ncnc1C1CC(=O)NCc2nc(N3CCOCC3)sc21` (stereo not drawn) it was 9.45%. In the case of `CC(=O)N1CC[C@@H]2O[C@@H](COCC(=O)N3CCCC3)CC[C@@H]21`, the Percent Effect came to 2.63%. The value for `COc1cccc(C2CC(=O)Nc3nc(N)sc32)c1OC` (stereo not drawn) was 70.7%; that for `CN1C(Cn2cccn2)C[C@@H]2CN(Cc3cnn(C)c3)CC[C@@H]21` (stereo partly drawn) was 7%. Turning to `O=C(NCc1cnn2cccnc12)c1cccc(CC2CCNCC2)c1`, the Percent Effect was 85.5%.
